Rows were chosen to be rich in hits. Some 7.4% of all compounds tested hit in one or more screens of this group.
SNCA expr inhib: inhibitors of alpha-synuclein (SNCA) gene expression; HEK-293 SNCA-luciferase knock-in, luminescence, 24 h; Potency, µM (highest dose often 57.2 µM), hits mostly inhibitors; 0.17% of 140,000 active; further: nearly all actives have a fitted effect of over 45% in size
HEK293 tox: HEK 293 cell cytotoxicity. Potency, µM (top dose mostly 115 µM), hits mostly inhibitors. HEK 293 viability, ATP luminescence (CellTiter-Glo), 48-72 h. AID 1345083. 6.6% of 94,000 active; further: nearly all actives have a fitted effect of over 60% in size
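250 HEK 293 cells/well; compound by pintool; incubated 48 or 72 hr at 37 degree Celsius; CellTiter-Glo added, 10 min RT, luminescence imaged.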
FLuc inh: Photinus pyralis luciferase inhibition; purified P. pyralis luciferase, luminescence, biochemical; 2.5% of 76,000 active; Potency, µM (top dose mostly 115 µM), most hits filed as inhibitors; further: nearly all actives have a fitted effect of over 65% in size
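Purified 10nM P. pyralis luciferase with 10uM D-luciferin and 10uM ATP in 50mM Tris acetate pH 7.5, 10mM Mg acetate, 0.01% Tween-20, 0.05% BSA. qHTS titration; luminescence read by CCD imager.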
HEK293 viab: cell viability loss counter-screen | HEK-293-SNCA-luc viability, GF-AFC fluorescence, 24 h | Potency, µM (top dose mostly 57.1 µM), usual class: cytotoxic | 0.12% of 150,000 active | AID 1671193; further: nearly all actives have a fitted effect of over 30% in size
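Cytotoxicity counterscreen: after 24 h compound treatment of genome-edited SNCA-luciferase HEK-293 cells, live-cell protease substrate GF-AFC read by fluorescence after 30 min; activity scaled between DMSO (0%) and medium-only (-100%), curves Hill-fitted.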
3T3 cytotox: NIH 3T3 cell cytotoxicity | NIH 3T3 viability, CellTiter-Glo ATP luminescence, 48-72 h | Potency, µM (top dose mostly 96.7 µM), usual class: inhibitors | 4.3% of 94,000 active; further: nearly all actives have a fitted effect of over 55% in size
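Cytotoxicity was measured by CellTiter-Glo ATP luminescence after 48 or 72 h compound exposure at 37 °C. Mouse NIH 3T3 fibroblasts were seeded at 400 cells/well and dosed by 23 nL pin transfer.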
hNpr1 antagonist: antagonists of human natriuretic peptide receptor Npr1; P16066; HEK293 hNpr1 GloSensor cGMP, ANP-stimulated luminescence; Potency, µM (doses to about 46.3 µM), hits mostly inhibitors; 1.6% of 76,000 active; calls by dose curve; further: nearly all actives have a fitted effect of over 60% in size
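HEK293 cells stably expressing human Npr1 and cGMP GloSensor pGS-40F, loaded 2 h with 2% GloSensor reagent, given compound 30 min at room temperature. Luminescence read before and 20 min after 0.1 nM hNppA.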
Numbers stand for hits; – = inactive; ? = inconclusive; · = no result given; [ ] = dose if it differs, or a comment. Unless noted, the call rests on the fitted dose curve; in most records, active means well fitted curve in the direction sought with a large enough effect; inconclusive means small, poorly fitted or top-dose-only effect, or another doubt; inactive means no such curve, though single readings can be large; an effect the other way counts as inactive or inconclusive.

SMILES	SNCA expr inhib	HEK293 tox	FLuc inh	HEK293 viab	3T3 cytotox	hNpr1 antagonist
COc1ccc(CCC(=O)NCC2CCCCC(=O)N2)cc1 (stereo not given)	–	–	·	–	–	·
COc1ncccc1-c1cnc2[nH]cc(CC(=O)Nc3ccccc3C)c2c1	–	?	–	–	?	–
O=C(c1ccccc1)N1CCC(n2cc(-c3nc(-c4ccccc4)no3)nn2)C1 (stereo not given)	–	?	?	–	?	12.6µM
C[C@H](C(=O)N1Cc2ccccc2CC2(CCN(C)C2)C1)c1ccccc1 (stereo not given in full)	–	?	·	–	?	·
CNC(=O)c1cn2cc(-c3cccc(C(F)(F)F)c3)sc2n1	–	28µM	·	–	?	·
CC1=NS(=O)(=O)N(Cc2ccccc2)C=C1C(=O)OCc1nc(-c2ccccc2F)no1	–	–	–	–	?	–
O=C(c1ccn[nH]1)N1CCN(Cc2cnn3cccnc23)CC(O)C1 (stereo not given)	–	–	–	–	–	–
Cc1csc(NC(=O)c2sc3nc4c(c(C(F)(F)F)c3c2N)CCC4)n1	?	·	·	–	·	·
O=C(c1ccoc1)N1CC(F)(F)C[C@H]1c1nc(-c2ncccn2)no1	–	–	–	–	–	–
COc1ccc(C(=O)NC[C@@H]2C=C(C)[C@H](CC(=O)O)C[C@H]2C(C)C)cc1	–	–	–	–	35µM	–
C=CC(=O)Nc1cccc(Nc2nc(Nc3ccc(OCCOC)cc3)ncc2F)c1	·	·	·	9.47µM	·	·
O=C(NC1CCCCC1)N1c2ccccc2CC1c1noc(C2CCOCC2)n1 (stereo not given)	–	–	–	–	–	–
O=C(c1ccc(Cl)cc1)N1CCC(n2cc(-c3nc(-c4ccccc4)no3)nn2)C1 (stereo not given)	–	22.4µM	?	?	–	?
COc1ccc(F)cc1-c1ccc(CN2CCC(NC(=O)c3ccc(C)cc3)C2)cc1 (stereo not given)	·	28µM	·	·	40µM	·
CC(C)(C)c1cnc([C@@H]2COCCN2Cc2ccc(C(=O)O)cc2)[nH]1	–	–	–	–	?	–
CCOC(=O)c1c(C)n(-c2ccccc2)c2ccc(OC(=O)c3cccc(C)c3)cc12	–	·	·	–	·	·
O=C(NCc1ccc(F)c(F)c1)c1cn2cc(-c3ccc(C(F)(F)F)cc3)sc2n1	–	56µM	·	–	45µM	·
CN(CCc1noc(C2CN(C(=O)c3ccncn3)C2)n1)C(=O)C1CC1	–	–	–	–	–	–
COc1ccccc1CN1CCNc2cnc(Nc3ccccc3)cc2C1	–	89µM	–	–	?	–
CN(c1ccccc1)c1cc(=O)c2ccnc(NCC3CCOCC3)c2o1	–	?	–	–	8.9µM	–
Cc1noc2c(NC3CCN(C)CC3)cc(-c3ccc(Cl)cc3)nc12	–	35µM	–	–	10µM	–
O=C1c2c(nc(COc3ccccc3)n2Cc2ccccc2)NCCN1Cc1ccccc1F	–	?	–	–	?	–
COc1ccc(OC)c(CN2CCC3(COC(=O)N3Cc3ccccc3)C2)c1 (stereo not given)	–	–	–	–	?	–
Cc1cccc(N2CCN(C(=O)CCc3conc3-c3ccccc3)CC2)c1C	–	45µM	–	–	?	–
COc1cccc(-c2cc3c(=O)n(CCNC(=O)c4cc(F)ccc4F)ccn3n2)c1	–	?	7.08µM	–	?	?
SMILES	SNCA expr inhib	HEK293 tox	FLuc inh	HEK293 viab	3T3 cytotox	hNpr1 antagonist
O=C(C1CCN(c2nc(-c3ccccc3)nc3c2CCC3)CC1)N1CCNCC1	–	?	–	?	?	–
COc1ccc(CN2CC(N(C)c3ccccc3C)C2)cc1	–	?	·	–	79µM	·
O=C1NC2(CCCN(C(=O)c3ccc4c(c3)OCO4)C2)COc2ccccc21 (stereo not given)	–	40µM	–	–	?	–
CC(C)CCN1CCC(O)(c2csc(CN3CCc4ccccc4C3)n2)CC1	–	79µM	–	–	100µM	–
COc1cccc(CN2CCCn3nc(C)c(-c4ccccc4[S+](C)(=O)[O-])c32)c1	?	?	–	–	?	–
CC(C)(C)c1nnc2n1C(C(=O)N1CCCC1)CC2 (stereo not given)	–	–	·	–	–	·
Cc1noc(C)c1CC(=O)N1C[C@@H](CO)[C@H](c2ccccn2)C1	–	–	–	–	–	–
COCCCn1c(C)cc(C(=O)NCCc2noc(-c3ccccc3)n2)c1C	–	39.8µM	–	–[12.5 µM]	?	–
O=c1n(-c2ccc([N+](=O)[O-])cc2)nc2n1CCN(Cc1cccc3ccccc13)C2	–	?	–	–	?	–
COc1ccc(CN2CCOc3ccc(C(=O)NCc4ccc(C)cc4)cc3C2)cc1OC	–	?	–	–	?	–
O=C(Nc1ccc(Cl)cc1)N1CCN(C(=O)c2nc3cccnc3n(C3CCCC3)c2=O)CC1	–	–	·	–	?	·
COc1cc(OC)c(-c2nc3ccc(-c4ccc(OC)c(OC)c4OC)cc3o2)cc1OC	–	?	–	–	31.6µM	–
Cc1cccc(CC(=O)N2CCCN(c3cc(-c4ccc(Cl)cc4)[nH]n3)CC2)c1	–	?	–	–	40µM	?
O=C(C1CCCN1C(=O)c1ccccc1)N1CCC(c2nc3ccncc3[nH]2)C1 (stereo not given)	–	–	·	–	–	·
COc1ccc2ccc(OCc3nc(C(=O)NC(C)c4n[nH]c(C)n4)co3)cc2c1 (stereo not given)	–	45µM	?	–	–	11µM
COCCOCc1nc(C2CCCCN2C(=O)c2ccc(OC)c(OC)c2)no1 (stereo not given)	–	–	–	–	–	–
COc1ccc(-c2ccc(C(=O)NCc3ccc(C(F)(F)F)cc3)c(Cl)c2)nn1	·	–	·	·	–	·
O[C@@H]1C[C@@H](c2nc(-c3ccc(C(F)(F)F)cc3)no2)N(Cc2cccc(OC(F)(F)F)c2)C1	–	79µM	35µM	–	?	–
O=c1n(-c2ccncc2)nc2n1CCN(Cc1cccc3ccccc13)C2	–	44.7µM	–	?	?	?
O[C@@H]1C[C@@H](c2nc(-c3ccc(F)cc3)no2)N(Cc2ccncc2)C1	–	71µM	63µM	–	?	?
Cc1ccc(C)c(NC(=O)Nc2cccc(-c3cn4cccnc4n3)c2)c1	–	·	·	–	·	·
COc1ccccc1-c1ccc(CN2CCC(NC(=O)Cc3ccc(F)cc3)C2)cc1 (stereo not given)	?	40µM	·	–[12.5 µM]	40µM	·
CCOc1ccccc1C(=O)NC1CCN(c2cc(-c3ccc(Cl)cc3)[nH]n2)C1 (stereo not given)	–	35.5µM	–	–	?	–
Cc1cccc(-c2nc(Cn3c(-c4ccccc4)nc(C)c(CCO)c3=O)c(C)o2)c1	–	79µM	–	–	?	–

From PubChem
